Most compounds without a hit are left out; they make up all but 2.7% or so of the library.
gsp antag = antagonists of gsp mutant (McCune-Albright syndrome); gsp-mutant cells, cAMP HTRF, 30 min; Potency, µM (titrated, usually from 76.9 µM), without a hit: at the highest dose activity change, negative = inhibition, most hits filed as inhibitors; 340,000 compounds, 0.4% hits; calls by dose curve; cell line not stated here;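 also: intracellular cAMP measured with PDE inhibitor Ro 20-1724 present during compound exposure; potency is read from the fitted curve at half-maximal effect; % is scaled to controls: 0 for no effect and ±100 for the full control effect; nearly all actives have a fitted effect of over 65% in size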
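G418-selected cells were plated in DMEM/10% FBS for 16-24 h at 37C, then treated with compounds plus the PDE inhibitor […] (300 uM solution added) for 30 min at 37C. Intracellular cAMP was measured by HTRF after 30 min lysis at room temperature.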
gsp agonist = activates gsp, the McCune-Albright syndrome mutation. gsp mutant cells, cAMP HTRF, 30 min. Potency, µM (titrated, usually from 76.9 µM), inactives show at the highest dose activation (cAMP increase), most hits filed as activators. 340,000 compounds, 0.13% hits; active = well fitted activation curve with a large enough effect; inconclusive = small, poorly fitted or top-dose-only effect, or another doubt; inactive = no such curve, though single readings can be large or run the other way; cell line not stated here;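 also: phosphodiesterase inhibitor Ro 20-1724 added with compounds to block cAMP breakdown; potency is read from the fitted curve at half-maximal effect; nearly all actives have a fitted effect of over 60% in size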
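Cells stably selected in G418 were plated at 2000/well, grown 16-24 hr, then given compounds in DMSO with the PDE inhibitor […] (300 uM solution added) for 30 min at 37C; cAMP was read by HTRF.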
Akt phos inh = blocks phosphorylation of Akt | Neuro2A IGF-stimulated pAkt S473 HTRF, 20 min; stronger effect = lower value | activity change, % for hits at 50 µM | 360,000 compounds, 0.32% hits | AID 651550; in the data active = activity change below about -80%; inconclusive = mostly about -51% to -80%; also: % is scaled to controls: 0 for no effect and ±100 for the full control effect
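Single-point screen (50 µM final compound) in Neuro2A cells stimulated 20 min with 6 nM IGF at 37 deg C. After lysis, Ser473-phosphorylated Akt read by HTRF (ex 330 nm, em 615/665 nm) as the 665/615 ratio.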
ClpP mod = qHTS Assay for Activators of ClpP. ATP-dependent Clp protease proteolytic subunit (Bacillus subtilis (strain 168)), P80244. purified B. subtilis ClpP, FRET peptide cleavage, 20 min. Potency, µM (top dose mostly 57.5 µM), inactives show at the top dose activity change, negative = active. 340,000 compounds, 1.9% hits; active = well fitted falling curve with a large enough effect; inconclusive = small, poorly fitted or top-dose-only effect; inactive = no such curve, though single readings can be large or run the other way; also: potency is read from the fitted curve at half-maximal effect; the source files actives as falling curves though it sought activators and does not explain the sign; nearly all actives have a fitted effect of over 65% in size
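Purified B. subtilis ClpP, 10 microg/mL final in Tris/HCl pH8 with KCl, BSA, glycerol and Tween-20, cleaved an Abz/nitrotyrosine-quenched decapeptide. Fluorescence (ex 320, em 430) was read at 0 and 20 min at room temperature. Delta was normalized to 5.8 microM ADEP and DMSO/no-enzyme controls.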
RXFP1 antag = RXFP1 (human) relaxin receptor antagonism; HEK293-RXFP1, relaxin-stimulated cAMP HTRF, 30 min; stronger effect = lower value; activity change, negative = inhibition, % at 57.5 µM; 350,000 compounds, 0.59% hits; AID 1259400;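 active = activity change of -60% or lower, but not beyond a set lower limit; inconclusive = change between -60% and -40%, or beyond the set limit; inactive = change above -40%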; also: % is scaled to controls: 0 for no effect and ±100 for the full control effect
Target sequence (Q9HBX9 whole entry, looked up): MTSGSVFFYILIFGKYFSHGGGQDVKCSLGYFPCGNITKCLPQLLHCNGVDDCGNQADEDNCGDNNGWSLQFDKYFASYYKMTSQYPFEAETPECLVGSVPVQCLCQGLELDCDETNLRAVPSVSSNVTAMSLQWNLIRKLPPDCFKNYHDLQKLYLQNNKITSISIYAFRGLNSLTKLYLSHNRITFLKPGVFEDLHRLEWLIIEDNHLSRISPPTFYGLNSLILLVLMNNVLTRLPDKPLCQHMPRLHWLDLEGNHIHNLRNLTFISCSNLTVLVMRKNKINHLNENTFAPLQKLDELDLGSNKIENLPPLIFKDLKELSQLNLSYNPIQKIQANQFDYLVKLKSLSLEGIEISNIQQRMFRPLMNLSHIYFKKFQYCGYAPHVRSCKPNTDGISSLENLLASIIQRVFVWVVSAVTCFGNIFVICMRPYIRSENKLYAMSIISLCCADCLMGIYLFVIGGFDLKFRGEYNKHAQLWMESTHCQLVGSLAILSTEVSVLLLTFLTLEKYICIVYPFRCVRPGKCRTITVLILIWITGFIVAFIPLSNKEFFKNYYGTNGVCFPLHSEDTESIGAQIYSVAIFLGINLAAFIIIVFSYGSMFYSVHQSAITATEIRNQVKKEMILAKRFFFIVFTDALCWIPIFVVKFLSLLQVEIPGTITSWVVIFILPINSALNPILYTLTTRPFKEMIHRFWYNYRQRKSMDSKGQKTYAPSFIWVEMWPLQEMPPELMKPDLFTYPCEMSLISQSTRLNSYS
RXFP1 agonist = agonists of human relaxin receptor RXFP1; HEK293T-RXFP1 cAMP TR-FRET, 30 min; response scale: percent of porcine relaxin response, buffer zero; 370,000 compounds, 0.3% hits; Potency, µM (series often up to 57.5 µM), without a hit: top-dose activation, hits mostly activators; Q9HBX9; active = well fitted activation curve with a large enough effect; inconclusive = small, poorly fitted or top-dose-only effect; also: potency is read from the fitted curve at half-maximal effect; % is scaled to controls: 0 for no effect and ±100 for the full control effect; nearly all actives have a fitted effect of over 60% in size
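cAMP rise read by TR-FRET after 30 min, 37C compound exposure (up to 58 uM) in RXFP1-transfected HEK293 cells with Ro 20174 present. EC50 from Hill-equation fits, with 29 nM porcine relaxin as 100% and buffer as basal.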
The depositor's hits bear a star; i = inactive; u = inconclusive; x = no result shown; [ ] = dose if it differs, or a comment.

SMILES	gsp antag	gsp agonist	Akt phos inh	ClpP mod	RXFP1 antag	RXFP1 agonist
Cc1c(/C(O)=C2\C(=O)C(=O)N(CCN(C)C)C2c2ccccc2)cnn1-c1ccccc1 (configuration not stated)	4%	40%	i	x	14	7%
CCOC(=O)c1c(C)nc2sc3c(=O)n(-c4ccc(C)cc4)cnc3c2c1-c1ccc(OC)cc1	14%	u	-110%*	-1%	-2	0%
COC(=O)Cn1c(=NC(=O)c2ccc(Cl)s2)sc2cc(F)ccc21	-20%	3%	i	28µM*	2	0%
COc1ccc2c(c1)CCC2=O	x	x	x	0%	x	x
Clc1ccc(-c2csc3ncnc(Sc4nnnn4C4CC4)c23)cc1	x	x	x	-8%	x	x
COCCn1c(-c2ccc(SC)cc2)nc2c1c(=O)[nH]c(=O)n2CC(C)C	-21%	-30%	i	x	-8	7%
CCCN1CNc2c(c(=O)[nH]c(=O)n2CCc2ccc(OC)c(OC)c2)C1	x	x	x	-3%	x	x
Cc1c(C(=O)NCc2ccccc2Cl)sc2nc[nH]c(=O)c12	x	x	x	40µM*	-10	1%
COc1ccc(CCC(=O)NCc2ccc3c(c2)CCN3C(=O)c2ccccc2)cc1	x	x	x	-2%	-21	1%
COc1cc(OC)cc(C(=O)NCCOC23CC4CC(CC(C4)C2)C3)c1	-16%	2.5µM*	i	-1%	-6	1%
CCCCC(=O)Nc1nnc(/C=C/c2ccc(OC)cc2)s1	0%	23%	i	5%	8	1%
Cc1ccc2ncc(C)c(/C=C/c3ccc(N(C)C)cc3)c2c1	x	x	x	1%	x	x
CN(c1ccccc1)S(=O)(=O)c1nnc(NC(=O)c2cccs2)s1	x	x	x	-7%	-6	-2%
CCc1ccc(NC(=O)CCCc2nc(-c3ccco3)no2)cc1	x	x	x	-3%	-9	-4%
CCOC(=O)C(=O)/C(C#N)=C/Nc1ccccc1	-8%	-8%	i	1%	-1	0%
O=C(Cc1cccc2ccccc12)N/N=C/c1ccc(Sc2nc3ccccc3s2)o1	-21%	-28%	-112%*	-3%	-19	-1%
CCOC(=O)c1cnc2ccc(OCC)cc2c1NCc1ccccc1	14µM*	24%	i	u	x	8%
CCCC(=O)Nc1cccc(-c2nc3cc(C)c(C)cc3o2)c1	-17%	u	i	22µM*	-5	5%
COC(=O)CN(c1ccc(C)c(Cl)c1)S(C)(=O)=O	-37%	14%	-90%*	-1%	-16	-1%
COc1cc(OC)c(-c2oc3ccccc3c(=O)c2O)c(OC)c1	7%	u	i	28µM*	-10	x
O=C(NCc1ccccc1)c1ccc(NC(=O)N2CCSc3ncccc32)cc1	x	x	x	32µM*	-1	0%
COc1ccccc1Oc1ccc2c(c1)C(=O)N(c1cccc3ncccc13)C2=O	u	-3%[15.4 µM]	i	x	-89*	2%
COc1ccccc1-c1c(C)c(C)nc(N)c1C#N	-2%	34%	i	22µM*	3	1%
Cc1ccc(-c2nc3ccccc3n2C(C(=O)NC(C)(C)C)C2CC2)cc1 (configuration not stated)	x	x	i	-23%	x	x
Cc1cn2c(=O)c(S(=O)(=O)Nc3ccc(N4CCOCC4)cc3)c(C)nc2s1	x	x	x	0%	-9	0%
SMILES	gsp antag	gsp agonist	Akt phos inh	ClpP mod	RXFP1 antag	RXFP1 agonist
CCOc1ccc(CCNC(=O)c2cnc3sc(N4CCCCC4)nn3c2=O)cc1	x	x	x	-9%	-5	-2%
Cc1ccc(-c2nc3ncccc3o2)cc1NC(=O)c1cccs1	35µM*	7%	i	-26%	-6	0%
COc1ccccc1CNC(=O)c1cc2cccc3c2n1CC(C)S3 (configuration not stated)	x	x	x	32µM*	-32	17%
Cc1noc(C)c1CSCC(=O)Nc1nc(-c2ccc(F)c(F)c2)cs1	35µM*	14%[15.4 µM]	i	x	-34	1%
COc1ccc(C(=O)C[n+]2ccccc2Cl)cc1	x	x	x	-21%	x	x
CCCn1c(SCC(=O)Nc2ccc(NC(=O)CC)cc2)nc2c1c(=O)n(C)c(=O)n2C	5%	20%[15.4 µM]	i	x	-1	20µM*
Cc1cc(C)cc(NC(=O)CSCc2cc(=O)c3cc(Cl)ccc3[nH]2)c1	x	x	x	0%	6	1%
COc1cc2nc(Cl)nc(N)c2cc1OC	x	x	x	x	4	x
CN(C)CCNC(=O)c1cccc(-c2cccc3nncn23)c1	x	x	i	5%	x	x
Cc1cccc(C)c1NC(=O)CN(Cc1ccccc1)Cc1ccccc1	x	x	i	-1%	x	x
N#Cc1c2c(c(-c3ccco3)[nH]c1=O)CCCC2	5%	10%	x	-5%	-9	1%
CCC(C(=O)NC1CCCC1)n1c(C2CCCC2)nc2ccccc21 (configuration not stated)	x	x	i	-2%	x	x
CC1(C)Cc2nc3oc4c(NCCCN5CCOCC5)ncnc4c3cc2CO1	-2%	u	i	x	3	3%
CN1C(=O)/C(=C/c2cccc(Cl)c2)Sc2ccc(C(=O)N3CCCC3)cc21	8.9µM*	0%	i	0%	2	0%
CC(C)c1cc(-c2cc(C(=O)NCc3ccccc3)on2)nc(NCC2CC2)n1	-3%	x	i	32µM*	x	0%
O=C(Cn1c(-c2cccs2)cc2ccccc21)N1CCN(c2ccc(F)cc2)CC1	x	x	x	35µM*	-14	3%
CCC1(CC)Cc2ccccc2-c2nc(NCCO)[nH]c(=O)c21	1%	6%	i	6.3µM*	-24	4%
Cc1cc(C)n(-c2ccc(C(=O)OCC(=O)N3CCN(c4ccccc4)CC3)cc2)n1	0%	22%	i	1%	2	x
Cc1ccc(Cl)cc1NC(=O)N1CCC(CN2CCCCCC2)CC1	x	x	x	1%	-2	3%
CN=c1scc(-c2cccs2)n1/N=C/c1ccc(O)c(O)c1O	-21%	-11%	i	x	-63*	0%
COc1ccc(OC)c2c(N3CC(C)OC(C)C3)cc(C(F)(F)F)nc12 (configuration not stated)	-1%	5%	-114%*	-10%	-7	4%
COc1cc(C2Nc3ccccc3C(=O)N2Cc2ccccc2)ccc1OCc1ccccc1 (configuration not stated)	x	x	x	4%	x	x
Cc1ccc(C(=O)N2CCCC(N(C)Cc3ccccc3)C2)s1 (configuration not stated)	6%	u	i	22µM*	-13	0%

Bioassay records from PubChem BioAssay.
